Results as given in the supplement of paper PMC9694430.

system: LOC_OS01G57100-cb003; assay: thermal shift delta Tm vs DMSO control; higher = stronger stabilization (binding); conditions: 12.5 µM; protein concentration 2 µM
Method in brief: (§1)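 Thermal shift values come from differential scanning fluorimetry on purified rice kinase domains made in E. coli, with melting temperatures obtained from Boltzmann fits. Samples of 19.5 μl held 2 μM kinase, 100 mM potassium phosphate pH 7.5, 150 mM NaCl, 10% glycerol, 5 × SYPRO Orange and compound in DMSO, and were heated from 25°C to 95°C at 0.05°C/s. Each shift is a triplicate mean relative to the DMSO-only protein sample.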
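Also: purified Escherichia coli-expressed rice kinase domain construct.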

In order of rising “thermal shift delta Tm” value:
1. CN(C)Cc1cccc(N/C(=C2\C(=O)Nc3cc(C(N)=O)ccc32)c2ccccc2)c1  0.28 °C
2. Cc1cc(Nc2cc(N3CCN(C)CC3)nc(/C=C/c3ccccc3)n2)n[nH]1  0.41 °C
3. CC[C@H](CO)Nc1nc(NCc2ccccc2)c2ncn(C(C)C)c2n1 [Roscovitine (Seliciclib,CYC202)]  0.43 °C
4. Clc1ccc(C2(c3ccc(-c4cn[nH]c4)cc3)CCNCC2)cc1  1.65 °C

system: LOC_OS01G60330-cb001; assay: as above; conditions: 12.5 µM; protein concentration 2 µM
Method in brief: as §1

In order of rising “thermal shift delta Tm” value:
1. C=C(C)[C@@H]1CC[C@]2(C)CC[C@]3(C)[C@H](CC[C@@H]4[C@@]5(C)CC[C@H](O)C(C)(C)[C@@H]5CC[C@]43C)[C@@H]12 [Lupeol]  -0.59 °C
2. Cn1nccc1Nc1nccc(-c2ccn([C@H](CO)c3ccc(Cl)c(F)c3)c(=O)c2)n1  -0.22 °C
3. COc1cc2c(N3CCN(C(=O)Nc4ccc(OC(C)C)cc4)CC3)ncnc2cc1OCCCN1CCCCC1 [Tandutinib (MLN518)]  0.04 °C
4. COc1ccc(F)c(F)c1C(=O)c1cnc(NC2CCN(S(C)(=O)=O)CC2)nc1N  0.06 °C
5. Cc1cc(Nc2ncnc3ccc(NC4=NC(C)(C)CO4)cc23)ccc1Oc1ccn2ncnc2c1 [Irbinitinib (ARRY-380, ONT-380)]  0.15 °C
6. O=C1NC(=O)C(c2ccccc2[N+](=O)[O-])=C1Nc1ccc(O)c(Cl)c1  0.17 °C
7. CCN(CC)CCCC(C)Nc1ccnc2cc(Cl)ccc12 (centres undefined) [Chloroquine Phosphate]  0.19 °C
8. O=c1cc(N2CCOCC2)oc2c(-c3ccc4c(c3)OCCO4)csc12  0.29 °C
9. Cc1c(C(=O)N2CCOc3ccc(-c4ccc(N)nc4)cc3C2)ccc(S(C)(=O)=O)c1F  0.34 °C
10. CCN(CC)CCCCNc1ncc2cc(-c3cc(OC)cc(OC)c3)c(NC(=O)NC(C)(C)C)nc2n1  0.35 °C
11. COc1cc2ncnc(Nc3ccc(Cl)cc3F)c2cc1OC  0.41 °C
12. COc1cc(N2CCC(N(C)C)CC2)ccc1Nc1ncc(Cl)c(Nc2ccccc2P(C)(C)=O)n1  0.43 °C
13. O=C(NC[C@H](O)CO)c1ccncc1Nc1ccc(I)cc1F  0.48 °C
14. COc1cc(C(=O)N2CCC(N3CCN(C)CC3)CC2)ccc1Nc1ncc2c(n1)N(C)c1ccccc1C(=O)N2C  0.56 °C
15. CCOc1cc2ncc(C#N)c(Nc3ccc(OCc4ccccn4)c(Cl)c3)c2cc1NC(=O)/C=C/CN(C)C [Neratinib (HKI-272)]  0.66 °C
16. Cc1ccc(NC(=O)c2cccc(C(C)(C)C#N)c2)cc1Nc1ccc2ncn(C)c(=O)c2c1  0.66 °C
17. CCOc1cc2ncc(C#N)c(Nc3ccc(F)c(Cl)c3)c2cc1NC(=O)/C=C/CN(C)C [Pelitinib (EKB-569)]  0.74 °C
18. COC(=O)Nc1ccc(-c2nc(N3CCOCC3)c3cnn(C4CCN(C(=O)OC)CC4)c3n2)cc1  0.77 °C
19. CCn1c(N)c(C(=O)NC)c(=O)c2ccc(C#CC(C)(O)COC)nc21 (centres undefined)  1.02 °C
20. Nc1ccc(-c2ccc3ncc4ccc(=O)n(-c5cccc(C(F)(F)F)c5)c4c3c2)cn1 [Torin 2]  1.09 °C
21. Nc1ccc(C(=O)Nc2cccc(-c3nc(N4CCOCC4)c4oc5ncccc5c4n3)c2)cn1  1.1 °C
22. C[C@@H](N)[C@H]1CC[C@H](C(=O)Nc2ccncc2)CC1  1.12 °C
23. C[C@@H]1COCCN1c1cc(=O)n2c(n1)N(Cc1cncc(Cl)c1)[C@H](C(F)(F)F)CC2  1.13 °C
24. O=C(NCc1ccccc1)c1csc(Nc2ccncn2)n1 [Thiazovivin]  1.17 °C
25. CCOc1cc(C(=O)N2CCC(N3CCN(C)CC3)CC2)ccc1Nc1ncc2c(n1)N(C1CCCC1)c1ccccc1C(=O)N2C  1.19 °C
26. CC1(C)CNc2cc(NC(=O)c3cccnc3NCc3ccncc3)ccc21 [Motesanib Diphosphate (AMG-706)]  1.28 °C
27. COc1cc2nccc(Oc3ccc(NC(=O)Nc4cc(C)on4)c(Cl)c3)c2cc1OC [Tivozanib (AV-951)]  1.29 °C
28. Oc1cccc(-c2nc(N3CCOCC3)c3oc4ncccc4c3n2)c1  1.6 °C
29. CO[C@H]1C[C@@H]2CC[C@@H](C)[C@@](O)(O2)C(=O)C(=O)N2CCCC[C@H]2C(=O)O[C@H]([C@H](C)C[C@@H]2CC[C@@H](OCCO)[C@H](OC)C2)CC(=O)[C@H](C)/C=C(\C)[C@@H](O)[C@@H](OC)C(=O)[C@H](C)C[C@H](C)/C=C/C=C/C=C/1C [Everolimus (RAD001)]  1.72 °C
30. CCCS(=O)(=O)Nc1ccc(F)c(C(=O)c2c[nH]c3ncc(-c4ccc(Cl)cc4)cc23)c1F [Vemurafenib (PLX4032, RG7204)]  10.2 °C
